The record followed here is PubChem BioAssay (Tox21).

For assay [1], the target named is Acetylcholinesterase (Homo sapiens) (UniProt P22303). Kind of assay: Acetylcholinesterase (AChE) small molecule antagonists: colormetric cell-based qHTS assay (AID 1347395). Also: nearly all actives have a fitted effect of over 30% in size. Also: potency is read from the fitted curve at half-maximal effect. The procedure, abridged: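 SH-SY5Y cells, plated overnight at 37 C, were exposed to compounds for 30 min at 37 C and 5% CO2. Acetylthiocholine plus DTNB was then added, and thiocholine from endogenous AChE was quantified colorimetrically after 90 min at 37 C.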

Assay [2] shares this target. Kind of assay: Acetylcholinesterase (AChE) small molecule antagonists: enzyme-based qHTS assay (AID 1347397). Also: nearly all actives have a fitted effect of over 55% in size. Also: potency is read from the fitted curve at half-maximal effect. The note with it: Potency: AChE enzyme activity inhibition; outcome: AChE enzyme activity inhibition. The procedure, abridged:
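First, recombinant human AChE (50 mU/mL as dispensed) received test compound or DMSO. Second, plates stood 30 min at room temperature. Third, DTNB and acetylthiocholine were added, followed by 10 min at room temperature and colorimetric detection.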

The target is the same in assay [3]. The assay is described as follows: Acetylcholinesterase (AChE) small molecule antagonists: enzyme-based qHTS assay with human liver microsomes (AID 1347399). Also: nearly all actives have a fitted effect of over 60% in size. Conditions: Potency: qHTS inhibition; outcome: qHTS inhibition. The method, boiled down:
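Recombinant human AChE (50 mU/mL in the enzyme mix) and human liver microsomes (0.25 mg/mL final) were preincubated with compound and NADPH (0.25 mg/mL final) for 30 min at 37 C. Acetylthiocholine/DTNB was then added; thiocholine was read colorimetrically after 10 min at room temperature.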
Background: In qHTS, concentration-response curves come from the screen itself.

Unmarked numbers belong to inactive results. Inconclusive results are not listed. Calls of active or inactive are those of the source. Calls follow the shape of the full dose curve.
% is scaled to controls: 0 for no effect and ±100 for the full control effect.

Chain of Acetylcholinesterase (Homo sapiens) (P22303 whole entry, looked up): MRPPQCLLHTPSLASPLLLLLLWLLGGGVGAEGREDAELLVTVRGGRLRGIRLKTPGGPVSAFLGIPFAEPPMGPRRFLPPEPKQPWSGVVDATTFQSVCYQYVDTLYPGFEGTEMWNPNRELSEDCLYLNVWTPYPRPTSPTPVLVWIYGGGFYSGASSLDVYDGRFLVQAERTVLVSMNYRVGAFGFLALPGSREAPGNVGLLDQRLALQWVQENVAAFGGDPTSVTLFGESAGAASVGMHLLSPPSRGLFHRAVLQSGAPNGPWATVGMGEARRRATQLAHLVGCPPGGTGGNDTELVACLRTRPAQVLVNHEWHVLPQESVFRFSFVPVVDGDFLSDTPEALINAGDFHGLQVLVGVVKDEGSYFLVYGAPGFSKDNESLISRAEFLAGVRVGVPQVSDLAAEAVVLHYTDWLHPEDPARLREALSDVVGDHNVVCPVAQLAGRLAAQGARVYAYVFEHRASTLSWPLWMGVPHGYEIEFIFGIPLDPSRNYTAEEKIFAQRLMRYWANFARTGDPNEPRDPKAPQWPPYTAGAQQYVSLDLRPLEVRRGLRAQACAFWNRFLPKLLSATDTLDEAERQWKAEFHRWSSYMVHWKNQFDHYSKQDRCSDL

With `O=C(CCBr)N1CCN(C(=O)CCBr)CC1`, the Potency result in assay [1], in assay [2] and in assay [3] was “inactive” in each case.

Regarding `Nc1ccc([N+](=O)[O-])cc1O`, the Potency entry in assay [1], in assay [2] and in assay [3] was “inactive” throughout.

In the case of `CN[C@H]1CC[C@@H](c2ccc(Cl)c(Cl)c2)c2ccccc21`, the Potency entry in assay [1], in assay [2] and in assay [3] was “inactive” each time.

Turning to `CC(=O)Nc1ccc(S(=O)(=O)Cl)cc1`, the Potency entry in assay [1], in assay [2] and in assay [3] was “inactive” each time.

Turning to `C=CCN1C[C@H](C(=O)N(CCCN(C)C)C(=O)NCC)C[C@@H]2c3cccc4[nH]cc(c34)C[C@H]21`, the Potency in assay [1] was 34.7 µM (active). Besides, the Potency entry in assay [2] and in assay [3] was “inactive” each time.

For `CC(=O)Oc1cccc(C)c1`, the Potency entry in assay [1], in assay [2] and in assay [3] was “inactive” throughout.

Turning to `Cc1ccc(O)c(N)c1`, the Potency result in assay [1], in assay [2] and in assay [3] was “inactive” in each case.

Take `CO/N=C(\C(=O)N[C@@H]1C(=O)N2C(C(=O)O)=C(CSc3nc(=O)c(O)nn3C)CS[C@H]12)c1csc(N)n1`: the Potency result in assay [1], in assay [2] and in assay [3] was “inactive” in each case.

For the compound `CN1C[C@H]2c3ccccc3Oc3ccc(Cl)cc3[C@@H]2C1`, the Potency entry in assay [1], in assay [2] and in assay [3] was “inactive” throughout.

Consider `CCN(CC)C(C)CN1c2ccccc2Sc2ccccc21` (stereo not drawn), for which the Potency entry in assay [1], in assay [2] and in assay [3] was “inactive” in each case.

Regarding `c1ccc([C@H]2CN3CCSC3=N2)cc1`, the compound was classed as inactive in assay [1], in assay [2] and in assay [3].

Regarding `CC(=O)[C@]1(O)Cc2c(O)c3c(c(O)c2[C@@H](O[C@H]2C[C@H](N)[C@H](O)[C@H](C)O2)C1)C(=O)c1ccccc1C3=O`, the Potency in assay [1] was 17.4 µM (active). Further, the Potency result in assay [2] and in assay [3] was “inactive” each time.

For `COc1cc2c(Nc3ccc(Br)cc3F)ncnc2cc1OCC1CCN(C)CC1`, the Potency entry in assay [1], in assay [2] and in assay [3] was “inactive” each time.

On to `Cc1nccn1-c1ccc(Sc2cccc(C3(C(N)=O)CCOCC3)c2)cc1`, for which the outcome in assay [1], in assay [2] and in assay [3] was inactive.

Consider `Cc1onc(-c2c(Cl)cccc2Cl)c1C(=O)Cl`, for which the Potency entry in assay [1], in assay [2] and in assay [3] was “inactive” in each case.

`O=S(=O)(O)c1cc(S(=O)(=O)O)c2ccc3c(S(=O)(=O)O)cc(S(=O)(=O)O)c4ccc1c2c43`: the activity, negative = inhibition in assay [1] was -7.76% [at 23.6 µM]. Moreover, the activity change, negative = inhibition was -5.03% [at 23.6 µM] in assay [2] and 2.76% [at 23.6 µM] in assay [3].

For `CC1=C(/C=C/C(C)=C\C=C\C(C)=C\C(=O)O)C(C)(C)CCC1`, the Potency result in assay [1], in assay [2] and in assay [3] was “inactive” throughout.

Consider `Cc1ccccc1C(=O)O`, for which the Potency entry in assay [1], in assay [2] and in assay [3] was “inactive” throughout.

In the case of `C=CCN1CCc2nc(N)sc2CC1`, the Potency result in assay [1], in assay [2] and in assay [3] was “inactive” each time.

Take `CCOC(=O)COc1ccc2c(c1)CC(NCC(O)c1cccc(Cl)c1)CC2` (stereo not drawn): the Potency entry in assay [1], in assay [2] and in assay [3] was “inactive” in each case.

For the compound `CCO[C@H](Cc1ccc(OCCc2ccc(OS(C)(=O)=O)cc2)cc1)C(=O)O`, the Potency entry in assay [1], in assay [2] and in assay [3] was “inactive” throughout.

Take `CN(C[C@@H](CC[N+]12CCC(C3CCCCC3)(CC1)CC2)c1ccc(Cl)c(Cl)c1)C(=O)c1cc(C(F)(F)F)cc(C(F)(F)F)c1`: the compound was classed as inactive in assay [1] and in assay [3]. In addition, the Potency in assay [2] was 7.96 µM (active).

Regarding `CNCc1ccc(NC(=O)c2c[nH]c3c2C(=O)CCC3)cc1`, the Potency in assay [1] is 35.6 µM (active). Further, the Potency result in assay [2] and in assay [3] was “inactive” each time.

For the compound `Cc1cc(C(C)(C)C)cc(C)c1CC1=NCCN1`, the Potency entry in assay [1], in assay [2] and in assay [3] was “inactive” throughout.

As for `CN1C(=O)c2ccc([N+](=O)[O-])cc2C1=O`, the Potency result in assay [1], in assay [2] and in assay [3] was “inactive” each time.

Take `CCOC(=O)c1ccc(C#Cc2ccc3c(c2)C(C)(C)CCS3)nc1`: the Potency result in assay [1], in assay [2] and in assay [3] was “inactive” each time.

As for `CC(C)C1OCCN1CCOC(=O)NCCCCCCNC(=O)OCCN1CCOC1C(C)C` (stereo not drawn), the Potency result in assay [1], in assay [2] and in assay [3] was “inactive” each time.

For the compound `CN(C(=O)c1c(O)c2ccccc2n(C)c1=O)c1ccccc1`, the Potency result in assay [1], in assay [2] and in assay [3] was “inactive” each time.

In the case of `CN1CCCC(CC2c3ccccc3Sc3ccccc32)C1` (stereo not drawn), the Potency entry in assay [1], in assay [2] and in assay [3] was “inactive” throughout.

Regarding `CSc1ccc(Oc2ccc(S(N)(=O)=O)cc2CN(C)C)cc1C`, the Potency entry in assay [1], in assay [2] and in assay [3] was “inactive” in each case.

Regarding `CCCCOC(=O)CCCCC(=O)OCCCC`, the Potency result in assay [1], in assay [2] and in assay [3] was “inactive” in each case.

In the case of `O=[N+]([O-])c1ccc(O/N=C/c2cc(Br)c(O)c(Br)c2)c([N+](=O)[O-])c1`, the Potency entry in assay [1], in assay [2] and in assay [3] was “inactive” throughout.

With `Cc1ccc(N)cc1S(=O)(=O)O`, the Potency result in assay [1], in assay [2] and in assay [3] was “inactive” each time.

For the compound `CCCCCCCCCCCCSCCOCCO`, the Potency entry in assay [1], in assay [2] and in assay [3] was “inactive” each time.

For the compound `COc1c(C)c2c(c(O)c1C/C=C(\C)CCC(=O)O)C(=O)OC2`, the Potency entry in assay [1], in assay [2] and in assay [3] was “inactive” in each case.

In the case of `COc1ccccc1N=Nc1c(S(=O)(=O)O)cc2cc(S(=O)(=O)O)cc(NC(C)=O)c2c1O`, the Potency entry in assay [1], in assay [2] and in assay [3] was “inactive” throughout.

As for `CCCCCN=C(N)N/N=C/c1c[nH]c2ccc(OC)cc12`, the Potency entry in assay [1], in assay [2] and in assay [3] was “inactive” throughout.

As for `Cc1cc(O)c2ccccc2c1O`, the Potency entry in assay [1], in assay [2] and in assay [3] was “inactive” throughout.

With `CSc1ccc2c(c1)C(N1CCN(C)CC1)Cc1ccccc1S2` (stereo not drawn), the Potency entry in assay [1], in assay [2] and in assay [3] was “inactive” throughout.

For `c1ccc(C(O[C@H]2CCCN(CCc3ccc4c(c3)OCO4)C2)c2ccccc2)cc1`, the Potency result in assay [1], in assay [2] and in assay [3] was “inactive” in each case.

Turning to `NC/C=C/C(=O)O`, the Potency entry in assay [1], in assay [2] and in assay [3] was “inactive” in each case.

On to `CCN(CC)c1ccc2c(-c3ccccc3C(=O)O)c3ccc(=[N+](CC)CC)cc-3oc2c1`, for which the Potency entry in assay [1], in assay [2] and in assay [3] was “inactive” in each case.

With `CCCCN`, the Potency entry in assay [1], in assay [2] and in assay [3] was “inactive” throughout.

`NS(=O)(=O)c1cc2c(cc1C(F)(F)F)NC(Cc1ccccc1)NS2(=O)=O` (stereo not drawn): in assay [1], the Potency is 38.9 µM (active). In addition, the Potency result in assay [2] and in assay [3] was “inactive” each time.

For the compound `COCC(=O)O[C@]1(CCN(C)CCCc2nc3ccccc3[nH]2)CCc2cc(F)ccc2[C@@H]1C(C)C`, the Potency result in assay [1], in assay [2] and in assay [3] was “inactive” each time.

On to `C=CCSCC1Nc2cc(Cl)c(S(N)(=O)=O)cc2S(=O)(=O)N1` (stereo not drawn), for which the Potency result in assay [1], in assay [2] and in assay [3] was “inactive” in each case.
